Sampled rows, rich in hits. Any-hit rate of the full collection: about 2.4%.
Pol beta inh: qHTS Assay for Inhibitors of DNA Polymerase Beta; Pol beta primer extension/strand displacement, fluorescence kinetic; P06746; Potency, µM (highest dose often 114 µM), hits mostly inhibitors; actives 1.3% (n = 340,000)
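Enzyme-only controls used 10 nM Pol beta; buffer lacking enzyme served as negative control. Compound preincubated 15 min, then 50 nM substrate added; 0 and 10 min reads at room temperature.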
Pol eta inh-1: qHTS for Inhibitors of Polymerase Eta | DNA polymerase eta (Homo sapiens), Q9Y253 | recombinant Pol eta, fluorescent DNA replication assay | Potency, µM (series often up to 114 µM), usual class: inhibitors | actives 1.2% (n = 390,000)
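Fluorescent replication assay: 50 nM final substrate added after a 15 min room-temperature compound preincubation with 10 nM enzyme. Signal taken at 0 min and again at 10 min.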
FEN1 inh-1: qHTS Assay for the Inhibitors of Human Flap endonuclease 1 (FEN1) | Recombinant FEN1 flap cleavage, fluorescence, 15 min | Potency, µM (titrated, usually from 114 µM), hits mostly inhibitors | actives 0.35% (n = 390,000) | AID 588795, 2011; note: nearly all actives have a fitted effect of over 65% in size
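Nuclease activity of 10 nM FEN1 was measured after 15 min of room-temperature exposure to titrated compounds, by adding 50 nM flap substrate and reading plates at 0 and 15 min.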
TDP1 block: qHTS Assay for Inhibitors of Tyrosyl-DNA Phosphodiesterase (TDP1); Tyrosyl-DNA phosphodiesterase 1 (Homo sapiens), Q9NUW8; recombinant TDP1, AlphaScreen DNA substrate cleavage; Potency, µM (doses to about 130 µM), usual class: inhibitors; actives 0.28% (n = 350,000); AID 485290, 2010; note: nearly all actives have a fitted effect of over 40% in size
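Enzyme-compound mixtures sat 15 min at room temperature, followed by a 5 min reaction with 15 nM final substrate and 10 min with AlphaScreen beads. Recombinant human Tdp1 was used at 1 nM final.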
Pol kappa inh-1: qHTS for Inhibitors of Polymerase Kappa. purified Pol kappa, fluorescent DNA synthesis assay, 10 min. Potency, µM (doses to about 107 µM), usual class: inhibitors. DNA polymerase kappa (Homo sapiens), Q9UBT6. actives 0.53% (n = 400,000)
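Enzyme at 10 nM met test compounds for 15 min at room temperature. Substrate addition (50 nM final) began the reaction, which was monitored by fluorescence at 0 and 10 min.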
Pol iota inh: qHTS for Inhibitors of Polymerase Iota; Pol iota fluorescent replication assay, 10 min; DNA polymerase iota (Homo sapiens), Q9UNA4; actives 1% (n = 390,000); Potency, µM (highest dose often 115 µM), actives largely listed as inhibitors; AID 588590, 2011
Target sequence (Q9UNA4 whole entry, looked up): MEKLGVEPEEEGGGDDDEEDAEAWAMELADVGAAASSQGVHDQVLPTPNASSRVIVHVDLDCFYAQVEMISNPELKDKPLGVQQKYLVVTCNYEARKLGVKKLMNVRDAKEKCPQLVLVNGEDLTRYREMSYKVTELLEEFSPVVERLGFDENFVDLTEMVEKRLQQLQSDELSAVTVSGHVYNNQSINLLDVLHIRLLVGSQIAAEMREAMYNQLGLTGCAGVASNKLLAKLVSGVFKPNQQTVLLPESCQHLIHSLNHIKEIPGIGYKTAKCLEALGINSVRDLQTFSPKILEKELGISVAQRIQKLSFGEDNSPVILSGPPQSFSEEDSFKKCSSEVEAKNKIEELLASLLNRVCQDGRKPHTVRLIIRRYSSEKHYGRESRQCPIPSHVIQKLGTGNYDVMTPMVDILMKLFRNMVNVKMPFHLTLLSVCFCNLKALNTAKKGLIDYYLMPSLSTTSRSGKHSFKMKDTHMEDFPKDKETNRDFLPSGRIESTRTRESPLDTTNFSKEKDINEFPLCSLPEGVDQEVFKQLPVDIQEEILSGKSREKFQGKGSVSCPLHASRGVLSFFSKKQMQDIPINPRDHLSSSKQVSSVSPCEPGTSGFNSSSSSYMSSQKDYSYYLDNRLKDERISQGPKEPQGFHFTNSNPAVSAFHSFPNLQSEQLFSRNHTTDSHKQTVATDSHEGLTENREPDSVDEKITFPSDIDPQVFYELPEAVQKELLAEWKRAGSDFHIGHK
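Pol iota at 10 nM preincubated 15 min with compounds at room temperature; reaction started with fluorescent substrate, 50 nM final. Fluorescence read kinetically at 0 and 10 min; buffer-only wells as negative control.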
PGK validate: qHTS for inhibitors of Phosphogylcerate Kinase: Hit Validation Screen; shares compounds with Pol kappa inh-1; TbPGK coupled GAPDH assay, Kinase-Glo luminescence; Potency, µM (titrated, usually from 57.5 µM), most hits filed as inhibitors; actives 79% (n = 500); note: nearly all actives have a fitted effect of over 65% in size
Pol iota confirm: qHTS for Inhibitors of Polymerase Iota: Confirmatory Assay for Cherry-picked Compounds. shares compounds with Pol kappa inh-1. Pol iota primer extension, TAMRA/BHQ fluorescence. Potency, µM, most hits filed as inhibitors. actives 77% (n = 1,500)
Pol kappa inh-2: qHTS for Inhibitors of Polymerase Kappa: Confirmatory Assay for Cherry-picked Compounds. Potency, µM, hits mostly inhibitors. actives 76% (n = 920). purified Pol-kappa, fluorescent strand-displacement substrate. shares compounds with Pol eta inh-1
Pol eta inh-2: qHTS for Inhibitors of Polymerase Eta: Confirmatory Assay for Cherry-picked Compounds. Potency, µM, usual class: inhibitors. Pol eta primer extension, TAMRA/BHQ fluorescence, 10 min. AID 720502, 2013. shares compounds with Pol eta inh-1. actives 64% (n = 2,600)
FEN1 inh-2: qHTS Assay for the Inhibitors of FEN1: Confirmatory Assay for Cherry-picked Compounds; shares compounds with FEN1 inh-1; FEN1 flap cleavage, TAMRA/BHQ2 fluorogenic DNA substrate; Potency, µM, usual class: inhibitors; actives 79% (n = 880); AID 720498, 2013; note: nearly all actives have a fitted effect of over 60% in size
Large screens that a line does not name were inactive (follow-up assays come after a bar, where shown). Calls come from the whole dose curve; as a rule, active = well fitted curve in the direction sought with a large enough effect; inconclusive = small, poorly fitted or top-dose-only effect, or another doubt; inactive = no such curve, though single readings can be large; an effect the other way counts as inactive or inconclusive.

COc1ccccc1Nc1ccc2c(O)cc(S(=O)(=O)O)cc2c1	Pol eta inh-1 2.2µM, FEN1 inh-1 22µM, Pol kappa inh-1 0.89µM, Pol iota inh 1.1µM (no result: Pol beta inh, TDP1 block) | PGK validate 8.2µM | Pol iota confirm 19 | Pol kappa inh-2 3 | Pol eta inh-2 15 | FEN1 inh-2 67
Cc1cc(NC(=O)Cc2cccs2)no1	Pol beta inh 8.9µM, Pol eta inh-1 22µM, FEN1 inh-1 56µM, Pol kappa inh-1 22µM, Pol iota inh 7.9µM (no result: TDP1 block) | Pol iota confirm 15 | Pol eta inh-2 19 | FEN1 inh-2 inconclusive
CCc1ccc(N=C2NC(=O)/C(=C/c3cc(Br)c(OCC(=O)O)c(OC)c3)S2)cc1	Pol beta inh 16µM, Pol eta inh-1 35µM, FEN1 inh-1 50µM, Pol kappa inh-1 inconclusive, Pol iota inh 40µM | Pol iota confirm 67 | Pol kappa inh-2 47 | Pol eta inh-2 85 | FEN1 inh-2 76
CC1CCCN(C(=S)SCC(=O)O)C1 (stereo not given)	none
O=C(O)c1cccc(-c2ccc(/C=c3/sc4nc5ccccc5n4c3=O)o2)c1	Pol beta inh 4µM, Pol eta inh-1 3.2µM, FEN1 inh-1 13µM, Pol kappa inh-1 22µM, Pol iota inh inconclusive (no result: TDP1 block) | Pol iota confirm 3.8 | Pol eta inh-2 5.4 | FEN1 inh-2 76
Brc1ccc(/C=C2\C=Cc3ccccc32)cc1	none (no result: Pol beta inh, Pol eta inh-1, TDP1 block)
CCc1ccccc1NC(=O)c1ccc2c(SCC(=O)O)c3c(nc2c1)CCC3	Pol iota inh inconclusive
COC(=O)c1ccc(NC(=O)c2ccc(NC(=O)c3ccco3)cc2)cc1	Pol eta inh-1 inconclusive, FEN1 inh-1 inconclusive, Pol iota inh inconclusive | Pol iota confirm inconclusive | FEN1 inh-2 inconclusive
O=S(=O)(O)c1cc(O)c2cc(Nc3ccccc3)ccc2c1	Pol eta inh-1 2.8µM, FEN1 inh-1 50µM, Pol kappa inh-1 32µM, Pol iota inh 3.2µM (no result: Pol beta inh, TDP1 block) | PGK validate 9.2µM | Pol iota confirm 30 | Pol kappa inh-2 3.4 | Pol eta inh-2 17 | FEN1 inh-2 85
O=C(COC(=O)c1ccc([N+](=O)[O-])o1)NC1CCS(=O)(=O)C1 (stereo not given)	Pol eta inh-1 45µM, FEN1 inh-1 inconclusive, Pol iota inh 63µM | Pol iota confirm inconclusive | Pol eta inh-2 inconclusive | FEN1 inh-2 7.6
O=C1C=CC(=O)N1c1ccccc1N1C(=O)C=CC1=O	Pol eta inh-1 inconclusive, FEN1 inh-1 inconclusive, Pol kappa inh-1 inconclusive, Pol iota inh 40µM (no result: Pol beta inh, TDP1 block) | Pol iota confirm inconclusive | Pol eta inh-2 inconclusive | FEN1 inh-2 inconclusive
Cc1cc(=O)c2c(o1)C(=O)c1occc1C2=O	Pol eta inh-1 10µM, FEN1 inh-1 50µM, Pol kappa inh-1 32µM, Pol iota inh 6.3µM (no result: Pol beta inh, TDP1 block) | Pol iota confirm 47 | Pol kappa inh-2 42 | Pol eta inh-2 30 | FEN1 inh-2 inconclusive
CC(=O)Nc1ccc(S(=O)(=O)NC2(C(F)(F)F)C(=O)Nc3c2c(=O)[nH]c(=O)n3-c2ccc(C)cc2)cc1 (stereo not given)	Pol beta inh inconclusive
CN(C)c1ccc(/C=C/c2ccnc3ccc(Br)cc23)cc1	none (no result: Pol beta inh, Pol eta inh-1, TDP1 block)
COc1ccc(CN2C(=O)N(c3ccc(F)cc3)C(=O)C2CC(=O)Nc2ccccc2)cc1 (stereo not given)	none
Cc1ccc(Cn2c(/C=C/c3ccco3)nc3ccccc32)cc1	Pol beta inh inconclusive
COc1cccc(C2c3c(ncn(-c4ccccc4OC)c3=N)Oc3ccc4ccccc4c32)c1 (stereo not given)	none (no result: Pol beta inh, Pol eta inh-1, FEN1 inh-1, Pol kappa inh-1, Pol iota inh)
Cc1ccc2nc(Cl)c3cc(C(=O)N4CCCC(C)C4)sc3c2c1 (stereo not given)	Pol beta inh inconclusive
Cc1ccc(NS(=O)(=O)c2cc3c(cc2C)NC(=O)CO3)cc1C	none (no result: Pol beta inh, Pol eta inh-1, FEN1 inh-1, Pol kappa inh-1, Pol iota inh)
O=C(CCN1C(=O)/C(=C\C=C\c2ccccc2)SC1=S)Nc1ccc(C(=O)O)cc1	Pol beta inh 20µM, Pol eta inh-1 28µM, TDP1 block 14µM, Pol kappa inh-1 inconclusive, Pol iota inh inconclusive | Pol iota confirm 27 | Pol eta inh-2 85 | FEN1 inh-2 inconclusive
Cc1occc1C(=O)NCc1ccc2c(c1)OCO2	Pol eta inh-1 inconclusive
O=C(c1cccc(S(=O)(=O)NCc2ccccc2)c1)N1CCN(c2ccccc2)CC1	none (no result: Pol beta inh)
Nc1cccc2c(O)cc(S(=O)(=O)O)cc12	Pol eta inh-1 2.8µM, FEN1 inh-1 8.9µM, Pol kappa inh-1 8.9µM, Pol iota inh 3.2µM (no result: Pol beta inh, TDP1 block) | PGK validate 5.2µM | Pol iota confirm 6.7 | Pol kappa inh-2 2.7 | Pol eta inh-2 6 | FEN1 inh-2 43
C=CCn1c(C)nnc1SCC(=O)N1c2ccccc2NC(=O)C1(C)C	none (no result: Pol beta inh, FEN1 inh-1, TDP1 block, Pol kappa inh-1, Pol iota inh)
O=c1cc(Cl)[nH]c(=O)n1CCNc1ncc(C(F)(F)F)cc1Cl	none
CC1=NN(c2cccc(C(=O)O)c2)C(=O)/C1=C\C=C\c1ccco1	Pol beta inh 0.56µM, FEN1 inh-1 22µM, Pol kappa inh-1 7.1µM, Pol iota inh 1.3µM | PGK validate 2.9µM | Pol iota confirm 2.4 | Pol eta inh-2 1.5 | FEN1 inh-2 24
Cc1nn(C)c2c1c(-c1ccccc1)cc(=O)n2CC(=O)NC(C)(C)C	none
Cc1ccc(-c2nn(-c3ccccc3)cc2C2CC(c3ccccc3)=NN2C(=O)CCC(=O)O)cc1 (stereo not given)	none (no result: TDP1 block)
